In the supplement of paper PMC6555819:

Legend:
Test in all cases: PBM binding z-score (relative to random genomic background probes); higher = stronger binding; sequences stand for … in GC…GCGATTGACAGCGTAGAATGAAGG
[1] = tested on: PPARg:RXRa DBDmut IVT, anti-RXR (DBD mutation: RXRa K156A/R161A, NR concentration 270 nM, RXRa partner concentration 90 nM)
Procedure, shortened: (§1)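 Random background probes are the reference for binding z-scores. These scores derive from regression-normalized fluorescence on custom Agilent 4×180K protein-binding microarrays incubated 1 h with ligand-free nuclear receptor dimers. Binding was detected with antibodies against each partner (one per run).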

[2] = tested on: PPARg:RXRa IVT, anti-PPARg (NR concentration 270 nM, RXRa partner concentration 90 nM)
Procedure, shortened: as §1

[3] = tested on: PPARg DBDmut:RXRa IVT, anti-PPARg (DBD mutation: PPARg1 K132A/R137A, NR concentration 270 nM, RXRa partner concentration 90 nM)
Procedure, shortened: as §1

[4] = tested on: PPARg DBDmut IVT, anti-PPARg (DBD mutation: PPARg1 K132A/R137A, NR concentration 270 nM)
Procedure, shortened: as §1

[5] = tested on: PPARg homodimer (NR concentration 180 nM)
Procedure, shortened: as §1

[6] = tested on: PXR:RXRa (NR concentration 270 nM, RXRa partner concentration 90 nM)
Procedure, shortened: as §1

[7] = tested on: PXR homodimer (NR concentration 270 nM)
Procedure, shortened: as §1

[8] = tested on: RARa:RXR (NR concentration 270 nM, RXRa partner concentration 90 nM)
Procedure, shortened: as §1

[9] = tested on: RARa homodimer (NR concentration 270 nM)
Procedure, shortened: as §1

[10] = tested on: RARb:RXRa (NR concentration 270 nM, RXRa partner concentration 90 nM)
Procedure, shortened: as §1

[11] = tested on: RARb homodimer (NR concentration 270 nM)
Procedure, shortened: as §1

[12] = tested on: RARg:RXRa (NR concentration 270 nM, RXRa partner concentration 90 nM)
Procedure, shortened: as §1

[13] = tested on: RARg homodimer (NR concentration 270 nM)
Procedure, shortened: as §1

[14] = tested on: RXRa DBDmut IVT, anti-RXR (DBD mutation: RXRa K156A/R161A, NR concentration 90 nM)
Procedure, shortened: as §1

[15] = tested on: RXRa homodimer (NR concentration 180 nM)
Procedure, shortened: as §1

[16] = tested on: THRa:RXRa (NR concentration 90 nM, RXRa partner concentration 90 nM)
Procedure, shortened: as §1

[17] = tested on: THRa homodimer (NR concentration 90 nM)
Procedure, shortened: as §1

[18] = tested on: VDR homodimer (NR concentration 270 nM)
Procedure, shortened: as §1

| Sequence | PBM binding z-score [1] | PBM binding z-score [2] | PBM binding z-score [3] | PBM binding z-score [4] | PBM binding z-score [5] | PBM binding z-score [6] | PBM binding z-score [7] | PBM binding z-score [8] | PBM binding z-score [9] | PBM binding z-score [10] | PBM binding z-score [11] | PBM binding z-score [12] | PBM binding z-score [13] | PBM binding z-score [14] | PBM binding z-score [15] | PBM binding z-score [16] | PBM binding z-score [17] | PBM binding z-score [18] |
| --- | --- | --- | --- | --- | --- | --- | --- | --- | --- | --- | --- | --- | --- | --- | --- | --- | --- | --- |
| ATCGAAAGGTCGAAGGTGTGTATACCCACCCGAA | -0.369 | 1.67 | 0.695 | 0.274 | 1.64 | 2.3 | 0.219 | 3.33 | 0.296 | 3.52 | 2.15 | 3.83 | 3.73 | 0.844 | 4.12 | 1.6 | -0.397 | 0.639 |
| TCTTGTAGATCAAAAGAGGTTAAGAAAGTGCGCT | 1.47 | 0.83 | 0.0222 | 0.122 | 0.373 | 2.86 | 0.102 | 1.79 | -0.0887 | 0.887 | 0.976 | 0.867 | 0.449 | 0.343 | 1.35 | 2.6 | -0.614 | 0.274 |
| TCGAGTAGGTTCGGGGCATTCAGAATGGCGTCGA | 0.529 | -0.193 | -0.804 | -0.918 | -0.546 | -0.101 | -0.4 | -0.0228 | -1.08 | 0.221 | -0.0297 | -0.387 | -0.609 | 0.913 | -0.159 | 0.428 | -0.274 | 1.09 |
| ACTTACGGGTCCACGAGGTTATAGCACGCGTATA | 0.0725 | 0.67 | 0.473 | 0.278 | 0.407 | 1.48 | 1.01 | 1.8 | 0.384 | 1.15 | 1.33 | 1.43 | 0.919 | 3.07 | 1.61 | 2.26 | 1.65 | 3.37 |
| AGTCAATGTTCATCTAGGTAACGTAAGATATGCT | 0.56 | 1.85 | 1.15 | 0.949 | -0.656 | -0.196 | 0.00127 | -0.13 | 0.181 | 0.152 | -0.0821 | 0.125 | 0.41 | 0.291 | 0.0893 | 0.616 | 0.345 | -0.282 |
| TTACCAAGGTGAAGGTCGTTGAGCCCTCTGTAGA | 1.99 | 3.36 | -0.0104 | -0.329 | 0.702 | 1.16 | -0.0928 | 1.57 | -0.872 | 2.07 | 1.79 | 1.3 | 1.08 | 0.1 | 1.59 | 2.14 | 0.652 | 0.688 |
| GCTTACGGGTTAAAGGTTATAGCATGAATAGAAT | 1.96 | 4 | 0.8 | 1.12 | 1.78 | 4.18 | 0.49 | 6.08 | 1.07 | 2.31 | 1.74 | 3.66 | 1.37 | 0.714 | 6.82 | 2.8 | 0.253 | 0.558 |
| CTCGAAAGGTCGGTTGAGGTGCGTATACGGATAA | -0.22 | 0.354 | -0.47 | -0.617 | 0.786 | 1.84 | 0.0676 | 1.44 | -0.0377 | 2.92 | 1.76 | 2.59 | 2.85 | 0.676 | 2.12 | 3.88 | -0.208 | 0.626 |
| ATAGGTAGGTTATCGGGTCATTCAGTTTGCGCAT | 4.9 | 5.09 | 1.49 | 1.46 | 2.74 | 3.9 | 7.44 | 3.76 | 2.57 | 2.62 | 3.33 | 3.46 | 2.72 | 1.53 | 3.29 | 3.41 | 3.2 | 4.02 |
| TCATATAGGTAAATGCTAGGTGAATGTCCGATCT | 3.97 | 2.57 | 0.725 | 1.15 | 0.769 | 0.548 | 0.635 | 1.02 | 1.27 | 0.461 | 0.278 | 0.529 | 0.626 | 1.46 | 0.893 | 1.49 | 0.604 | 0.143 |
| CTAGCAAGGTGAACAAGGTCGTTGATTACTATTC | 2.52 | 2.56 | 0.0933 | -0.41 | 0.474 | 2.46 | 1.4 | 1.95 | -0.493 | 2.15 | 1.77 | 1.68 | 1.5 | 1.25 | 2.1 | 3.18 | 1.45 | 2.32 |
| CAAACTAGGTGAAGAGGTCAAAGTCCGCTTCCCG | 7.18 | 7.52 | 2.35 | 2.46 | 2.49 | 5.31 | 1.58 | 5.42 | 0.811 | 4.19 | 4.7 | 5.44 | 3.96 | 1.73 | 5.48 | 3.86 | 1.42 | 3.38 |
| CCTTACGAGTCACTGACAGGTTATAGCATTTGGA | 0.816 | 0.0297 | 1.14 | 0.808 | 1.1 | 0.7 | 0.734 | 1.15 | 1.48 | 0.807 | 1.23 | 1.22 | 0.808 | 0.998 | 0.893 | 0.852 | 0.813 | 0.964 |
| ATCGAAAGGTCGACGAGGTGAGTACACACCGTTT | 0.467 | 2.23 | 0.931 | 1.06 | 1.57 | 3.19 | 0.753 | 3.6 | 0.262 | 3.82 | 3.26 | 4.26 | 4.18 | 1.34 | 4.5 | 3.7 | 1.06 | 2.27 |
| CCAGACAGGTGAGAAGGGAACTCAGCCTCGATTA | 0.589 | 0.343 | -0.35 | -0.943 | 0.62 | -0.225 | 0.169 | -0.0265 | 0.727 | 0.228 | 0.237 | -0.0873 | 0.115 | 0.063 | 0.0773 | 0.215 | 0.0826 | -0.25 |
